Each structure is given as a SMILES string. The whole screen tested about 52,000 compounds, of which about 1,700 (3.3%) were called active. This excerpt belongs to a sample that is enriched for actives. A number with no mark means an inactive call. Cut-off read from the data, not from the text of the source: active = survival mostly below about 52% (no sharp cut-off); inactive = mostly above about 56%.

The assay relates to Wild type. The experiment in a line: growth inhibition of S. aureus wild type versus tarO mutant, primary screen, teichoic acid synthesis inhibitors, RN4220, OD600 (AID 463173). To be noted: S. aureus RN4220 wild type/DeltatarO growth, OD600, 18 h, stronger effect = lower value, screened at 18.75 µg/mL (by protocol).
For the molecule `CCN(C(=O)CSc1nc2ccccc2nc1Cc1ccc(F)cc1)c1cccc(C)c1`, the survival was 88%.
On to `Cc1cccc(C(=O)Nc2sc3c(c2C(=O)N2CCCCC2)CCC(C)C3)c1` (stereo not given), for which the survival is -1% (active).
Regarding `CCOC(=O)c1ccc(NC(=O)CN2C(=O)c3cccnc3Sc3ccccc32)cc1`, the survival is 66%.
As for `Cc1ccc(Cn2cc(S(=O)(=O)c3cccc(Cl)c3)c(=O)c3cc(F)c(N4CCOCC4)cc32)cc1`, the figure is 87%; as for `COc1ccc(C)cc1NC(=O)Nc1cccc(OCc2cc(=O)n3ccc(C)cc3n2)c1`, 73%.
As for `CCC(C(=O)Nc1ccccc1OC)n1c(C(=O)OC)cc2sc(Cl)cc21` (stereo not given), the figure is 0% (active); as for `O=C(Nc1ccc2nc(SCC(=O)N3CCOCC3)sc2c1)c1ccc(F)cc1`, 92%; as for `O=C(Nc1ccc2oc(-c3ccncc3)nc2c1)c1ccccc1Cl`, 73%.
For `O=C(CSc1nc2ccccc2n1Cc1ccccc1F)NCc1ccccc1`, the survival is 99%.
As for `O=C(CN1CCCN(Cc2ccc(F)cc2)S1(=O)=O)NCc1ccccc1Cl`, the figure is 78%; as for `CCn1cc(C(=O)NCc2ccc(C)cc2)c(=O)c2cc(S(=O)(=O)N3CCC(C)CC3)ccc21`, 128%; as for `Cc1ccccc1C(=O)Nc1cccc(C(=O)OCc2cc(=O)n3c(C)csc3n2)c1`, 76%.
In the case of `COc1ccc(Br)cc1CNC(=O)c1cc(=O)[nH]c2ccc(S(=O)(=O)N3CCCCC3C)cc12` (stereo not given), the survival was 105%.
As for `Cc1cccc(C)c1Nc1c(-c2ccccc2Cl)nc2cnccn12`, the figure is 123%; as for `Cc1nn(-c2ccccc2)c(OC(=O)C(C)(C)C)c1Sc1ccccc1`, 51%.
In the case of `COc1cc(Cl)c(C)cc1NC(=O)c1cnc2c(-c3cccc(C)c3)c(C)nn2c1C`, the survival is 14% (active).
Consider `COc1cccc(NC(=O)N(Cc2c[nH]c3ccccc23)C2CCCCCC2)c1`, for which the survival was 63%.
As for `CCOc1ccccc1CNC(=O)CN1C(=O)CCn2nc(-c3cn(C)c4ccccc34)cc21`, the figure is 87%; as for `COc1ccc(-c2oc3ncn4nc(-c5cccc(C)c5)nc4c3c2-c2ccc(OC)cc2)cc1`, 68%.
As for `CCc1ccc(CNc2ncc(-c3cccc(OC)c3)n2C)cc1`, the figure is 4% (active).
On to `O=C(Nc1cccc(C(=O)N2CCN(c3ccccc3F)CC2)c1)c1nsc2ccccc12`, for which the survival is 67%.
In the case of `Cc1cccc(N2CCN(c3ncnc4c3cnn4-c3ccc(Cl)cc3)CC2C)c1` (stereo not given), the survival is 83%.
In the case of `Cc1cc(C)cc(Nc2cc(C)nc3nc(-c4ccco4)nn23)c1`, the survival was 78%.
In the case of `CCCn1c2ccccc2c2cnn(CC(=O)NCCc3ccc(OCC)c(OCC)c3)c(=O)c21`, the survival is 76%.
Consider `CCc1cccc(CC)c1NC(=O)C(CC)n1nc(C)n2c(cc3cc(C)ccc32)c1=O` (stereo not given), for which the survival was 73%.
With `Cc1cccc(NC(=O)c2c(NC(=O)c3ccccc3)sc3c2CCCC3)c1`, the survival is 82%.
As for `O=C(CN1CCC(NC(=O)C2CCCCC2)CC1)Nc1cccc(F)c1`, the figure is 111%; as for `Cc1cc(C)c(NC(=O)CSc2ccnc(=O)[nH]2)c(C)c1`, 74%.
As for `O=C(Nc1ccccc1)c1cccc(N2CCCC2=O)c1`, the figure is 110%; as for `O=C(O)CCc1ccc(-c2ccccc2)n1Cc1ccco1`, 103%; as for `O=C(Nc1cccc2cccnc12)c1ccc(-c2cccc(Cl)c2)o1`, 0% (active).
As to `Nc1ccc2nc(CCc3ccccc3)[nH]c2c1`, the survival is 106%.
As for `COCCc1nn2c(=O)cc(COC(=O)c3ccccc3C)nc2s1`, the figure is -6% (active).
As for `COc1ccc(C2=C(C(C)=O)Sc3nnc(-c4ccccc4)n3N2C(C)=O)cc1`, the figure is 76%; as for `Cc1csc2nc(COC(=O)c3ccc(F)cc3)cc(=O)n12`, 81%.
As for `CCC1CCCCN1CC(=O)N1CCCc2c1c(=O)oc1ccc(OCc3ccccc3)cc21` (stereo not given), the figure is 3% (active).
As to `COc1cccc(-c2nc(-c3ccc(-c4ccccc4)nc3OC)no2)c1`, the survival is 2% (active).
For `Cc1ccc(C)c(NC(=O)c2nnn(CC(=O)Nc3cccc(C)c3C)c2N)c1`, the survival is 88%.
`Cc1ccc(S(=O)(=O)C2(C(=O)Nc3ccc(C(C)C)cc3)CC2)cc1`: the survival was 64%.
For the molecule `Cc1cc(=O)n(Cc2ccccc2)c2c1c(C)nn2C`, the survival was -3% (active).
As for `CCC(=O)N1CCc2cc(Br)cc(S(=O)(=O)N3CCC(C(=O)Nc4ccccc4CC)CC3)c21`, the figure is 89%.
As for `O=C(CSC1=Nc2ccccc2C2=NC(Cc3ccccc3)C(=O)N12)Nc1cccc(Cl)c1` (stereo not given), the figure is 76%; as for `CCOC(=O)c1nc(Nc2ccc(OC)cc2)c2ccccc2n1`, 143%; as for `Cc1oc(-c2ccc(Cl)cc2)nc1CN1CCCC(C(=O)NCCc2ccc(Cl)cc2)C1` (stereo not given), 86%.
For the molecule `Cc1cc(C)n2nc(-c3ccccc3)cc2n1`, the survival was 116%.
For `Cc1oc2ncn(CC(C)C)c(=O)c2c1C(=O)Nc1cccc(C(F)(F)F)c1`, the survival is -3% (active).
As for `COc1ccc2c(c1)CCc1c(C(=O)Nc3c(C)nn(Cc4ccccc4C)c3C)noc1-2`, the figure is 26%.
As for `Cc1ccc(-c2c3c(=O)n(C)c(=O)n(C)c3c3n2-c2ccccc2NC3c2ccc(C)cc2O)cc1` (stereo not given), the figure is -8% (active).
With `COc1ccc(OCCn2cnc3ccccc32)cc1`, the survival is 107%.
Take `Brc1cccc(-c2nnn3c2nc(N2CCCCC2)c2ccccc23)c1`: the survival was 76%.
As for `Cc1cccc2nc(-c3ccccn3)c(Nc3ccccc3)n12`, the figure is 21% (active).
As for `Cn1c(=O)oc2cc(S(=O)(=O)CCC(=O)NCc3ccc(Cl)cc3)ccc21`, the figure is 74%; as for `Cc1ccc(CNC(=O)Cc2c(C(=O)O)c(C)cn2C)cc1`, 85%; as for `COC(=O)c1scc(-c2ccc(C)cc2)c1S(=O)(=O)N1CCN(c2ccc(OC)cc2)CC1`, 75%.
With `Cc1cc(C)cc(NC(=O)Cn2nnc(C(=O)NCc3ccccc3Cl)c2N)c1`, the survival was 77%.
As for `CCCn1c(N2CCN(CC(=O)Nc3ccc(Cl)cc3)CC2)nc2ccccc21`, the figure is 118%.
As for `CC(=O)NC1CC(=O)N(c2ccc3c(c2)OCCO3)C1` (stereo not given), the figure is 66%; as for `CCOC(=O)c1cnc2c(C)c(C)ccc2c1NCCCCCO`, 110%.
`Cc1ccc(NC(=O)CSc2nccn2C2CCCC2)cc1Cl`: the survival was 125%.
As for `COC(=O)c1ccc(Cl)cc1NC(=O)N(Cc1ccc(C)o1)C1CCN(C(C)=O)CC1`, the figure is 76%.
As for `COc1ccccc1C(=O)Nc1cc(-c2ccc(C)cc2)no1`, the figure is 73%; as for `O=C1NC(=O)C(Nc2cccc3ccccc23)S1` (stereo not given), 104%; as for `CC(=O)Nc1cccc(NC(=O)c2c(-c3ccccc3)c(-c3ccccc3)nn(C)c2=O)c1`, 85%.
As to `CSc1ccc(CNC(=O)c2ccccc2NC(=O)c2nsc3ccccc23)cc1`, the survival is 90%.
As to `CCn1cc(C(=O)NCC(C)C)c(=O)c2cc(F)c(N3CCN(C(=O)c4ccco4)CC3)cc21`, the survival is 107%.
As for `CCN(CC)c1ncnc2c1cnn2-c1cc(Cl)ccc1C`, the figure is -6% (active); as for `Cc1ccc2nc(Cl)c3cc(C(=O)N(C)C4CCCCC4)sc3c2c1`, 35%.
As for `CCc1nn2c(=O)cc(COC(=O)c3cccs3)nc2s1`, the figure is 89%; as for `O=C(NCCCN1CCN(c2cccc(Cl)c2)CC1)c1cnn(-c2ccc(F)cc2)c1-n1cccc1`, 0% (active).
As for `Cc1ccc(C)c(N2CCN(C(c3ccccc3)c3nnc(-c4ccccc4)o3)CC2)c1` (stereo not given), the figure is 1% (active); as for `Cc1ccc(Cn2c(=O)n(Cc3ccccc3)c(=O)c3c(C)c(C)sc32)cc1`, 83%.
In the case of `O=C(CSC1=Nc2ccccc2C2=NC(CC(=O)NC3CCCCC3)C(=O)N12)Nc1ccc(F)cc1` (stereo not given), the survival was 71%.
`COc1ccc(CNc2oc(-c3ccc(COc4ccc(OC)cc4)o3)nc2C#N)cc1`: the survival was 129%.
As for `Cc1ccc2occ(-c3cc(-c4ccc(F)cc4)nc4c3COc3ccc(F)cc3-4)c(=O)c2c1`, the figure is 76%.
Turning to `Cc1nc2c(cnn2-c2ccccc2)c(=O)n1-c1ccccc1`, the survival is 126%.
As for `CCOc1ccc(CCNC(=O)c2ccc3c(c2)N(Cc2ccccc2F)C(=O)c2ccccc2S3=O)cc1OCC` (stereo not given), the figure is 84%; as for `Cc1cc(C)cc(-n2nnc(-c3nsc(NC(=O)c4ccccc4Cl)n3)c2C)c1`, 49%; as for `CCOc1ccc(Nc2c(S(=O)(=O)c3ccc(Cl)cc3)cnc3ccc(OCC)cc23)cc1`, 79%.
As for `CC1CCCCN1C(=O)CSc1n[nH]c(-c2ccccc2Cl)n1` (stereo not given), the figure is 72%; as for `Cc1ccc(C)c(NC(=O)CSc2nc3c([nH]c4ccccc43)c(=O)n2-c2ccc(F)cc2)c1`, 0% (active); as for `O=C(Nc1ccc(F)cc1)[C@H](Cc1ccccc1)N1Cc2ccccc2C1=O`, 91%.
As for `CCOC(=O)C1CCN(c2ncnc3c2nnn3C)CC1`, the survival is 10% (active).
For `Cc1ccccc1Cn1nnc2c(=O)[nH]c(C3CCN(C(=O)c4ccccc4)CC3)nc21`, the survival was 25%.
As to `CC(C)(C)c1ccc(C(=O)NCC(c2ccco2)S(=O)(=O)c2ccc(F)cc2)cc1` (stereo not given), the survival is 131%.
Turning to `O=C(C1CCN(S(=O)(=O)c2cccs2)CC1)N1CCN(c2ccccc2F)CC1`, the survival is 142%.
As for `O=C(CCCCCn1c(=O)[nH]c2ccccc2c1=O)NCCc1ccccc1`, the figure is 92%; as for `Cc1nn(C(=O)c2ccc(Cl)cc2)c(C)c1Sc1ccc(Cl)cc1`, 40%; as for `COc1cccc(NC(=O)Cn2c(=O)n(CCc3cccc(C)c3)c(=O)c3ccccc32)c1`, 82%.
As for `Cc1ccc(SCc2nc(-c3ccc(C(=O)NCCc4ccc(Cl)cc4)cc3)oc2C)cc1`, the figure is -4% (active).
As for `O=C(CCC(=O)N1CCOc2ccccc21)NCc1cccs1`, the figure is 83%.
With `CC(=O)c1ccc(N2CCN(C(=O)C3CCN(S(=O)(=O)c4c(C)noc4/C=C/c4ccc(C)cc4)CC3)CC2)cc1`, the survival was 127%.
Take `CCOC(=O)c1cc(-c2ccccc2)n(CCC(=O)NCCc2cccc(C)c2)c1C`: the survival is 49%.
On to `Cc1c(C(=O)Nc2ccc(F)c(Cl)c2)oc2ccc(S(=O)(=O)N(C)C3CCCCC3)cc12`, for which the survival was 99%.
Regarding `O=C(c1ccc2c(Cl)c3c(nc2c1)CCCC3)N1CCN(c2cccc(Cl)c2)CC1`, the survival was 62%.
As for `O=C1c2[nH]nc(-c3ccccc3O)c2C(c2ccc(Cl)cc2)N1CCc1ccccc1` (stereo not given), the figure is 4% (active).

The record behind these values is PubChem BioAssay AID463173 (ICCB-Longwood Screening Facility, Harvard Medical School, 2010).
